# According to PubChem BioAssay AID1942 (Johns Hopkins Ion Channel Center, 2009):
# The whole screen tested about 2,400 compounds, of which about 580 (24%) were called active. Not all results are given here. Values without a mark were called inactive.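 Rule for the calls: active = activity change at or above the mean plus 3 SD of buffer wells without dofetilide, per plate; inactive = the rest.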
# Molecular target: Potassium voltage-gated channel subfamily KQT member 2 (Rattus norvegicus) (UniProt O88943)
# Sequence (O88943 whole entry, looked up): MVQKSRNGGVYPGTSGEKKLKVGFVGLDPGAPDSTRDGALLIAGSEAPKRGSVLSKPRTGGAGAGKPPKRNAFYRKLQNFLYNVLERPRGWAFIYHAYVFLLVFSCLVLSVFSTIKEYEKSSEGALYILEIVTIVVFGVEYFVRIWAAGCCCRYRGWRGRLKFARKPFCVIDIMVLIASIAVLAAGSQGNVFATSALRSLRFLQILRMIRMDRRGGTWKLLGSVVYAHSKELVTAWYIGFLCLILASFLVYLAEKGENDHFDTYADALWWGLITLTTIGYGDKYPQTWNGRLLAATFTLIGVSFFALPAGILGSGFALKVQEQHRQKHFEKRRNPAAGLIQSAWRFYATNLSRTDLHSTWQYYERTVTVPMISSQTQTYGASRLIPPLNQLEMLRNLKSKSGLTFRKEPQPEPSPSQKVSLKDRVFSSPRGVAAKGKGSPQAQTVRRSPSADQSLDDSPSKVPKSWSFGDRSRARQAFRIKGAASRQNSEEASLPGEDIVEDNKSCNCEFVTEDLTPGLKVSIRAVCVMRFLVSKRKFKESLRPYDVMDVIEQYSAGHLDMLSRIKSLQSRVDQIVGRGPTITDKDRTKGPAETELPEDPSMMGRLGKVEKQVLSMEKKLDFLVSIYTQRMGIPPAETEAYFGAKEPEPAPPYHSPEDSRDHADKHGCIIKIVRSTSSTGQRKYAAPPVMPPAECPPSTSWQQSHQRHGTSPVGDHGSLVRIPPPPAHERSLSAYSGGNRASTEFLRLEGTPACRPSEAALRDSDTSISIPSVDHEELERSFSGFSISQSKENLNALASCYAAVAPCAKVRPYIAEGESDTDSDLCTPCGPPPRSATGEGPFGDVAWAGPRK
# Assay: KCNQ2 potentiation in CHO cells – cell-based, FluxOR thallium flux, counter-screen for hERG block protector project, confirmation (AID 1942);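 note: normalized value minus buffer-control mean plus three SD of buffer wells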
# Details: FluxOR thallium flux fluorescence, at 10 µM, stronger effect = higher value
row,SMILES,"activity change, less the hit threshold"
1,COc1cc(/C=N/NC(=O)NC2CCCCC2)ccc1O,-11.5%
2,Cc1ccc(Cn2c(=S)[nH]c3ccccc3c2=O)cc1,-6.4%
3,CC1(C)Cc2c(ccc3ccccc23)C2=C(C(=O)N3CCCC3)C(=O)C(=O)N21,-11.1%
4,Nc1ccc2c(c1)C(=O)C(=O)c1ccccc1-2,-3.9%
5,Cc1ccc(/C=C/C(=O)c2ccccc(=O)c2O)c(C)c1,40.1% (active)
6,NC(=O)c1cccnc1Nc1cccc([N+](=O)[O-])c1,-14.1%
7,CCN1C(=O)c2cccc3c(S(=O)(=O)NCC4CCCO4)ccc1c23 (configuration not stated),-21.6%
8,COc1cc(OC)c(C2=NOC(C(=O)Nc3ccc4c(c3)OCO4)C2)cc1Cl (configuration not stated),-22.1%
9,CCOC(=O)c1cnn(-c2nc(SC)nc3sc4c(c23)CCCC4)c1N,-23.6%
10,CC(=O)c1sc(-c2ccc(F)cc2)cc1NS(=O)(=O)c1ccc(C)cc1,-14.9%
11,CC(=O)c1ccc2c3c(cccc13)CC2,-12.7%
12,CN(C(=O)CSc1ncnc2sc(-c3ccccc3)cc12)C1CCS(=O)(=O)C1 (configuration not stated),80.2% (active)
13,Nc1nonc1-n1nnc(C(=O)N/N=C/c2cccc(Cl)c2Cl)c1CN1CCCC1,-9.3%
14,Cc1ccc(Cn2nnc3c(=O)n(CC(=O)N4CCCc5ccccc54)cnc32)cc1,-14.8%
15,COc1cc(S(=O)(=O)Nc2c(C)cc(C)cc2C)ccc1Cl,-20.6%
16,NC(=O)Cn1nnc(-c2ccc(CN3CCCCC3)cc2)n1,-14.8%
17,CC(C)[C@H](NC(=O)OC(C)(C)C)C(=O)NCC1CCC(C(=O)N[C@@H](Cc2ccccc2)C(=O)O)CC1 (some centres not stated),-10.4%
18,Cc1ccc(NC(=O)CN2C(=O)N/C(=C/c3ccccc3OCc3cccc(C(=O)O)c3)C2=O)cc1,-18.7%
19,O=C(O)c1ccc(CNC(=O)C23CC4CC(CC(C4)C2)C3)cc1,-18.2%
20,COc1ccccc1C(=O)NNC(=O)C(=O)NC1CCCCC1,49.7% (active)
21,O=C(NC(=S)N1CCN(c2ccccc2)CC1)c1c(F)cccc1F,-2.6%
22,FC(F)(F)c1cnc2c(c1)[nH]c(=S)n2-c1ccc(Cl)cc1,-2.4%
23,CN(C(=O)CCc1ccccc1)c1nnc(-c2ccncc2)s1,-20.2%
24,CC1(C)CC(=O)c2c(nn(-c3ccccc3)c2-c2ccncc2)C1,-16.4%
25,C=CCN(c1ccccc1)S(=O)(=O)c1cccc(C(=O)Nc2nnc(SCC)s2)c1,-20.2%

row,SMILES,"activity change, less the hit threshold"
1,COc1ccc(/C=C2\SC(c3ccc(C)cc3)=NC2=O)cc1OC,-17.7%
2,COC(=O)c1ccccc1NC(=O)C1CCCN(S(C)(=O)=O)C1 (configuration not stated),-18.8%
3,CC(C)(C)OC(=O)C(Cl)(C(=O)OC(C)(C)C)c1ccc2nnnn2n1,-14.5%
4,COc1ccc(-c2nc3ccc(C(=O)NCC(OC)OC)cc3nc2-c2ccc(OC)c(OC)c2)cc1OC,-22.7%
5,Cc1nc2ccccc2n1-c1ccccc1,-4.2%
6,CCC(C)c1ccccc1NC(=O)c1[nH]c(C)c(C(C)=O)c1C (configuration not stated),-22.3%
7,O=C(CC1NCCNC1=O)Nc1ccc([N+](=O)[O-])cc1 (configuration not stated),-27.7%
8,CC(C)(C)c1ccc(C(=O)NC(=S)Nc2nc3c(s2)CCCC3)cc1,10% (active)
9,COc1ccc(C(=O)NC(=S)N(C)C2CCCCC2)cc1Br,0.5% (active)
10,CCOC(=O)c1sc(NN=C(C(=O)OC)C(=O)OC)c(C(=O)OCC)c1C,-9.1%
11,CCCN(CCC)C(=S)NC(=O)c1ccc(-c2ccccc2)cc1,91.4% (active)
12,CCC(C)(C(=O)NC1CCCC1)N(Cc1ccco1)C(=O)c1ccccn1 (configuration not stated),-21.1%
13,CCN(CC)c1ccc(NC(=S)NC(=O)c2ccco2)cc1,35.9% (active)
14,COC(=O)Sc1nnc(-c2ccc(Br)cc2)o1,-1.8%
15,CC(C)Oc1ccc(CNC(=O)C2CCN(C(=O)N3CCOc4ccccc43)CC2)cc1,-20.2%
16,O=C(O)c1sccc1OCc1ccccc1,-0.9%
17,O=C(NCc1ccc(Cl)cc1)C1CCN(S(=O)(=O)c2cccc3nonc23)CC1,-10%
18,Cc1noc(C)c1-c1nnc(-c2ccc(C(F)(F)F)cc2)o1,-9.9%
19,S=c1[nH]nc(Nc2ccc(Cl)cc2)s1,-19.3%
20,O=C(CN1CCN(c2ccc(Cl)cc2)CC1)Nc1ccc(F)cc1,-21.6%
21,Cc1ccc(CS(=O)(=O)c2ncc(Cl)c(C(=O)Nc3nnc(C)s3)n2)cc1,-0.8%
22,CC(C)(C)c1ccccc1NC(=S)NC1CCCC1,-7.6%
23,O=C(NNC(=S)NC(=O)c1sc2ccccc2c1Cl)c1ccc(Cl)cc1,11.1% (active)
24,COc1ccc(NC(=O)C2CC3CCC2C3)c(OC)c1 (configuration not stated),15.8% (active)
25,CCOc1ccccc1NC(=O)C(=O)CC(=O)c1cccc(OC)c1,-8.6%

row,SMILES,"activity change, less the hit threshold"
1,CC(C)(C)NC(=O)C(=O)NNC(=O)COc1ccccc1,-16.3%
2,Cc1ccc(-c2nc(N)s[n+]2-c2ccccc2)cc1,11.3% (active)
3,O=C1C(=O)N(CCN2CCOCC2)C(c2cccnc2)/C1=C(/O)c1ccc(Cl)cc1 (configuration not stated),-17.6%
4,COc1cc(/C=C/C(=O)N[C@@H](Cc2c[nH]c3ccccc23)C(=O)O)ccc1O,-15.9%
5,Cc1nc(-c2nc(-c3c(C(=O)NNC(=O)c4ccc(Cl)cc4)noc3C)cs2)cs1,-1.2%
6,Cc1cccc(C(=O)NC(=S)NNC(=O)COc2c(C)cccc2C)c1,-27.8%
7,COc1ccc(C(=O)CSc2nnc3ccc(-c4ccccn4)nn23)cc1,-17.4%
8,COc1cccc(C(=O)NNC(=O)C(=O)Nc2cccc(Cl)c2C)c1,54.1% (active)
9,CCC(C)(C(=O)NC1CCCC1)N(C(=O)c1ccccn1)c1ccccc1 (configuration not stated),-13%
10,CN(C)Cc1c(C(=O)N/N=C/c2ccccc2OCc2c(F)cccc2Cl)nnn1-c1nonc1N,-28.3%
11,CCOC(=O)c1c(C)[nH]c(=S)c(C#N)c1-c1ccc(Cl)cc1,5.2% (active)
12,CCOC(=O)c1sc2nc(N3CCOCC3)c3c(c2c1N)CCN(Cc1ccccc1)C3,0.1% (active)
13,CC(C)CN1C(=O)/C(=C/c2cccs2)NC1=S,83.6% (active)
14,COc1cc(C(=S)N2CCOCC2)ccc1OC(=O)c1ccc([N+](=O)[O-])cc1[N+](=O)[O-],-27.5%
15,Cc1ccccc1-n1c(SCC(=O)N(C)C2CCS(=O)(=O)C2)nnc1-c1ccncc1 (configuration not stated),-7.7%
16,CCC(C)Sc1nc2c([nH]c3ccccc32)c(=O)n1C (configuration not stated),-19.6%
17,CCOC(=O)C1CCN(C(=O)CCS(=O)(=O)c2ccc3c(c2)CCN3C(=O)CC)CC1,-16.7%
18,COC(=O)c1c(N2C(=O)CC(Sc3ncccc3C(=O)O)C2=O)sc(C)c1C (configuration not stated),-12.9%
19,CC(=O)c1cc(N2CCC(C(=O)O)CC2)ccc1[N+](=O)[O-],-24.9%
20,CC1CC(OCC(O)C[N+]2(C)CCOCC2)CC(C)(C)C1 (configuration not stated),-21.6%
21,c1ccc2oc(-c3nn4c(Cn5cnc6ccccc65)nnc4s3)cc2c1,-19.1%
22,Cc1ccc(S(=O)(=O)c2nnn3c2nc(N2CCOCC2)c2ccccc23)c(C)c1,-20.7%
23,CSc1ccccc1-n1nnnc1SCC(=O)Nc1cc(C)ccc1C,-20.8%
24,Cc1[nH]c(=O)[nH]c(=O)c1S(=O)(=O)N1CCC(C(=O)NC(C)c2ccccc2)CC1 (configuration not stated),-19.6%
25,Oc1c(Br)cc(Br)cc1CNc1cccc2cccnc12,-29.6%

row,SMILES,"activity change, less the hit threshold"
1,O=C(NC(=S)Nc1nc2ccccc2s1)c1cccs1,7.1% (active)
2,CC1=NN(C(=O)c2cc(C)nn2C)C(O)(C(F)(F)F)C1 (configuration not stated),-11.2%
3,CN(C)/C=C/C(=O)c1ccc(Cl)cc1Cl,-15.1%
4,Cc1cc(C(F)(F)F)c2sc(N)nc2n1,-4.4%
5,COc1ccc(NC(=S)NC(NC(=O)c2cccc3ccccc23)C(Cl)(Cl)Cl)c([N+](=O)[O-])c1 (configuration not stated),-21.8%
6,Cc1onc(C(=O)N2CCC(C(N)=O)CC2)c1-c1ccccc1Cl,-22.2%
7,Cc1nn(-c2cccc(C(F)(F)F)c2)c(Cl)c1/C=N/Nc1cccc(C(=O)O)c1,17.9% (active)
8,Cc1nn(C)c(C(=O)NC(=S)Nc2ccccc2Br)c1Cl,11.8% (active)
9,CCC(NS(=O)(=O)c1cn(C)nc1C)c1ccccc1 (configuration not stated),-7.9%
10,Cc1nc(Oc2ccc(Cl)cc2)c2oc3ccccc3c2n1,-15.6%
11,CCC1(C)Cc2c(sc3[nH]c(=S)n(Cc4ccccc4)c(=O)c23)CO1 (configuration not stated),48.6% (active)
12,CC1CCCN(C(=O)COC(=O)c2cc(-c3cccs3)nn2-c2ccccc2)C1 (configuration not stated),-25.5%
13,O=C(NC(=S)Nc1ncc(Br)cc1Br)c1ccccc1,-0.7%
14,C=CCN(CC=C)C(=S)NC(=O)c1ccc(OC)cc1,10.1% (active)
15,CCOc1ccc(S(=O)(=O)Nc2nc3ccccc3nc2-n2ccc(=NC(=O)c3cccs3)cc2)cc1,-21.1%
16,O=C1c2ccccc2C(=O)N1Cc1cc(-c2ccccc2Cl)no1,-14.4%
17,CCN1CCN(C(=O)c2ccc(Cn3c(=O)[nH]c4cc(OC)c(OC)cc4c3=O)cc2)CC1,-7.7%
18,Cc1cccc(C(=O)NC(=S)NNC(=O)c2ccc(Cl)cc2)c1,-29%
19,O=[N+]([O-])c1ccc(Nc2ccccc2F)nc1,-2.6%
20,Brc1ccc(-c2noc(CCc3ccccc3)n2)cc1,-24.9%
21,C/C(CCC12CC3CC(CC(C3)C1)C2)=N\NC(N)=S,-17.2%
22,CCC(Cc1ccccc1)n1c(=S)[nH]c2ccccc2c1=O (configuration not stated),-14%
